# APE1 inh-1: inhibitors of human APE1 endonuclease; Potency, µM (top dose mostly 65.8 µM), most hits filed as inhibitors; AID 2517; 350,000 tested, 0.35% active; recombinant APE1, TAMRA/BHQ-2 abasic DNA cleavage fluorescence; P27695; further: nearly all actives have a fitted effect of over 55% in size
#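 Measures dequenching upon AP-site incision of a 5'-TAMRA/3'-BHQ-2 THF-containing duplex, 50 nM; human APE1 0.75 nM after 15 min room-temperature exposure to compound; kinetic three-point read at one-minute spacing.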
# TexasRed fluor: alters Texas Red total fluorescence, flagging assay interference; TRb/SRC2 Texas Red total fluorescence interference; Potency, µM (series often up to 106 µM); 280,000 tested, 0.29% active; AID 1479; active means well fitted curve in either direction with a large enough effect; inconclusive means small, poorly fitted or top-dose-only effect
#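 Human TRb ligand-binding domain at 0.6 uM with 20 nM Texas Red SRC2 peptide in Tris buffer containing 1 uM T3 and 5% DMSO, incubated with compound 5 h at ambient temperature. Total fluorescence (555/632 nm) calculated as parallel + 2 × perpendicular.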
# RGS12 GoLoco inh: blocks human Gai1 binding to RGS12 GoLoco peptide, red readout; Gai1:RGS12 GoLoco peptide FP, rhodamine, 10 min; Potency, µM (top dose mostly 61.6 µM), hits mostly inhibitors; 230,000 tested, 0.44% active; AID 880; P63096; active means well fitted inhibition curve with a large enough effect, not every such curve was filed as active; inactive means no such curve, though single readings can be large or run the other way; further: nearly all actives have a fitted effect of over 30% in size
# BLM inh: blocks DNA unwinding by human BLM helicase. 350,000 tested, 0.2% active. Potency, µM (highest dose often 56.1 µM), hits mostly inhibitors. recombinant BLM DNA unwinding, fluorescence dequenching. P54132; further: nearly all actives have a fitted effect of over 35% in size
# TRb-SRC2 inh: disrupts binding of human TR beta to SRC2; 280,000 tested, 0.065% active; Potency, µM (top dose mostly 106 µM), actives largely listed as inhibitors; TRbeta-SRC2 peptide binding, fluorescence polarization; receptor liganded with 1 µM T3; further: nearly all actives have a fitted effect of over 50% in size
# Target sequence (P10828 whole entry, looked up): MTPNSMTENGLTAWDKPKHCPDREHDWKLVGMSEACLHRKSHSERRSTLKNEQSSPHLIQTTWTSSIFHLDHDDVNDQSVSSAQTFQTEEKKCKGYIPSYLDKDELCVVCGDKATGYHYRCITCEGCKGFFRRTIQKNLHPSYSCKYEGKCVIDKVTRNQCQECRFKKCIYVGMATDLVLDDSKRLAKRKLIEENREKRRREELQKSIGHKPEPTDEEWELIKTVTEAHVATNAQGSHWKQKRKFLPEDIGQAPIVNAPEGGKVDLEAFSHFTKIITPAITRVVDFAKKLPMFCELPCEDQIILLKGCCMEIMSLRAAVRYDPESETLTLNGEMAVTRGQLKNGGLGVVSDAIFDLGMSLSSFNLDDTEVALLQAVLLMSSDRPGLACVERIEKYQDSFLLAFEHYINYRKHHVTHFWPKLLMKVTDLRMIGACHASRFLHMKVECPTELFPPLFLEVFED
#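 Fluorescence polarization of 20 nM Texas Red SRC2 peptide with 0.6 uM human TRb ligand-binding domain, in Tris buffer with 1uM T3 and 5% DMSO. Incubated 5 hr ambient; normalized to unbound and bound controls.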
# RECQ1 inh: blocks DNA unwinding by human RECQ1. P46063. Potency, µM (top dose mostly 57.3 µM), usual class: inhibitors. 240,000 tested, 0.54% active. AID 2549. RECQ1 DNA unwinding, red fluorescence kinetic read; further: nearly all actives have a fitted effect of over 30% in size
#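 RECQ1T1 50 nM; forked duplex (20 bp + 30-nt ss tails) 200 nM, ATP 2 mM final; pH 8.0, 2 mM MgCl2, 2.5 ug/ml poly(dI-dC); 15 min compound preincubation; discontinuous kinetic read over 2 h at RT.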
# APE1 dye cs: counter-screen for APE1 inhibitors: DNA dye displacement. shares compounds with APE1 inh-1. DNA fluorescent dye displacement counterscreen, fluorescence. Potency, µM (series often up to 28.5 µM), actives largely listed as inhibitors. 480 tested, 7% active;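 further: loss of thiazole orange fluorescence as the dye is displaced from duplex DNA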
# Endo IV inh: blocks E. coli endonuclease IV DNA cleavage; shares compounds with APE1 inh-1; E. coli Endo IV, fluorogenic AP-site DNA cleavage; Potency, µM (titrated, usually from 27.1 µM), hits mostly inhibitors; 560 tested, 4% active; AID 2565
# APE1 inh-2: confirmation of inhibitors of human APE1 endonuclease; shares compounds with APE1 inh-1; purified APE1, fluorogenic abasic-site DNA cleavage; Potency, µM (highest dose often 57.1 µM), usual class: inhibitors; 750 tested, 44% active; AID 2572; further: nearly all actives have a fitted effect of over 30% in size
# APE1 FP: displaces DNA from human APE1 in FP assay; shares compounds with APE1 inh-1; APE1 binding to TAMRA-labelled double-stranded DNA, fluorescence polarization displacement; Potency, µM (doses to about 28.5 µM), usual class: inhibitors; 480 tested, 7% active; AID 2573
# Hits are given with their value; - = inactive; ? = inconclusive; . = no result given; [ ] = dose if it differs, or a comment. An excerpt weighted towards active compounds, which were near 0.9% of everything screened. Unless noted, the call rests on the fitted dose curve; in most records, active means well fitted curve in the direction sought with a large enough effect; inconclusive means small, poorly fitted or top-dose-only effect, or another doubt; inactive means no such curve, though single readings can be large; an effect the other way counts as inactive or inconclusive.
SMILES,APE1 inh-1,TexasRed fluor,RGS12 GoLoco inh,BLM inh,TRb-SRC2 inh,RECQ1 inh,APE1 inh-2,others
Cc1cccc(N2NC(=O)/C(=C/c3ccc(-c4ccc(Cl)c(C(=O)O)c4)o3)C2=O)c1,18µM,-,-,-,-,?,?,APE1 dye cs=-;Endo IV inh=-;APE1 FP=-
CCn1c(O)c(C=C2N=c3ccccc3=N2)sc1=S,-,-,-,-,-,-,.,
Cc1cc(NS(=O)(=O)c2ccc(NC(=O)c3cc(-c4cccnc4)nc4ccc(Cl)cc34)cc2)no1,-,-,-,-,-,-,.,
CC(=O)OC1CC2C(C)(C)C(O)CC[C@@]2(C)C2CC[C@@]3(C)C(c4ccoc4)OC(=O)C4OC43[C@]12C (stereo partly specified),?,-,-,-,-,-,?,APE1 dye cs=-;Endo IV inh=-;APE1 FP=-
O=C(N/N=C/c1c[nH]c2ccc(Br)cc12)c1ccncc1,-,-,-,?,-,-,-,
Oc1cc(O)c2c(c1)O[C@H](c1ccc(O)c(O)c1)[C@H](O)C2,-,-,-,-,-,-,-,APE1 dye cs=-;Endo IV inh=-;APE1 FP=?
Clc1ccc(-c2csc(=Nc3ccccc3)n2Cc2ccc3c(c2)OCO3)cc1,.,?,.,-,-,.,.,
NCC1OC(n2cnc3c(=O)[nH]c(N)nc32)C(O)C1O (stereo unspecified),-,-,-,-,-,-,.,
Cc1cc(C)cc(Nc2cc(=O)n(C3CCCCC3)c(=O)[nH]2)c1,-,-,-,-,-,-,.,
CCO[Si](CCC#N)(OCC)OCC,.,-,.,.,-,.,.,
CCCCc1c(C(=O)O)cc(OC)cc1C(=O)O,-,-,-,-,-,-,.,
O=C(O)c1cc(-c2ccc(/C=N/N3C(=O)C4C5C=CC(C6CC56)C4C3=O)o2)ccc1Cl (stereo unspecified),?,-,-,-,-,-,?,
C=C(C)C(=O)OCCCCCCCCCCCC,.,-,.,.,-,.,.,
O=C(Nc1ccc([N+](=O)[O-])cc1)Nc1ccc2[nH]c(=O)[nH]c2c1,?,-,-,-,-,-,?,APE1 dye cs=-;Endo IV inh=-;APE1 FP=-
O=C(CSc1nnc2ccccn12)N1CCc2ccccc2C1,-,-,-,-,-,-,.,
Nc1c(S(=O)(=O)O)cc(Nc2ccc(Nc3nc(Cl)nc(Nc4ccc(S(=O)(=O)O)cc4)n3)c(S(=O)(=O)O)c2)c2c1C(=O)c1ccccc1C2=O,0.63µM,22µM[quencher],-,.,-,0.89µM,0.71µM,Endo IV inh=10µM
CCC(=O)N1CCc2cc(S(=O)(=O)NC(Cc3ccccc3)C(=O)NCc3cccc(OC)c3)ccc21 (stereo unspecified),.,-,.,-,-,.,.,
c1ccc(Nc2cccc(Nc3ccccc3)n2)cc1,-,-,-,-,-,-,.,
CCc1nn(CC(=O)NCCc2ccc(OC)cc2OC)c(=O)c2cc3sccc3n12,.,?,.,-,-,.,.,
CCOC(=O)C1=C(C)N(C)C(=S)N(C)C1c1ccc(OC)cc1 (stereo unspecified),-,-,-,-,-,-,.,
COc1ccccc1NC(=O)C1CCCN(c2ncnc3c2nc2n3CCCCC2)C1 (stereo unspecified),-,.,.,-,.,.,.,

# Screens from PubChem.
